# Measured values published in PMC7862700, “An all-to-all approach to the identification of sequence-specific readers for epigenetic DNA modifications on cytosine”.
# Legend:
# Assay in all cases: DAPPL (digital affinity profiling via proximity ligation, sequencing); 10 mM Tris-HCl pH 7.5, 50 mM NaCl, 1 mM DTT, 4% glycerol, room temperature, 30 min; GST-TFs on glutathione beads, 16-mer random dsDNA library, 0.1% formaldehyde crosslink after washing; high values mean tight binding
# [1] = target: T1, FEV (Homo sapiens, UniProt Q99581 1-238); settings: protein: recombinant; tags: N-terminal GST; dsDNA, one strand shown
# T1 sequence: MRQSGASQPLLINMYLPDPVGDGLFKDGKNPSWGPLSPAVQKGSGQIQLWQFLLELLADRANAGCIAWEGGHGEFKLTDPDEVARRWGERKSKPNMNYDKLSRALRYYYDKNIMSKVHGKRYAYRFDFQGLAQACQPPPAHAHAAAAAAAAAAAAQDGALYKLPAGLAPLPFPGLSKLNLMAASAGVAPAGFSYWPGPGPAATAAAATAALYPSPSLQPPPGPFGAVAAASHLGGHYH
# How it was run: (§1)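 Sequencing on an Illumina NextSeq500 followed washing, crosslinking with 0.1% formaldehyde, proximity ligation (BsaI/T4 ligase, 1 h, 37 °C) and PCR amplification of pools that had been incubated for 30 min at room temperature with 200 nmole of a random double-stranded 16-mer DNA library in Tris/NaCl/DTT/glycerol buffer. Each pool held DNA-barcoded human transcription factors, expressed in yeast as GST fusions and captured on glutathione beads, plus a tag-only sample. Binding signal is a hexamer's read frequency for a factor divided by its frequency in the tag-only sample.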
# [2] = target: ETV5 (Homo sapiens, UniProt P41161 1-510); settings: protein: recombinant; tags: N-terminal GST; dsDNA, one strand shown
# ETV5, sequence (P41161 whole entry): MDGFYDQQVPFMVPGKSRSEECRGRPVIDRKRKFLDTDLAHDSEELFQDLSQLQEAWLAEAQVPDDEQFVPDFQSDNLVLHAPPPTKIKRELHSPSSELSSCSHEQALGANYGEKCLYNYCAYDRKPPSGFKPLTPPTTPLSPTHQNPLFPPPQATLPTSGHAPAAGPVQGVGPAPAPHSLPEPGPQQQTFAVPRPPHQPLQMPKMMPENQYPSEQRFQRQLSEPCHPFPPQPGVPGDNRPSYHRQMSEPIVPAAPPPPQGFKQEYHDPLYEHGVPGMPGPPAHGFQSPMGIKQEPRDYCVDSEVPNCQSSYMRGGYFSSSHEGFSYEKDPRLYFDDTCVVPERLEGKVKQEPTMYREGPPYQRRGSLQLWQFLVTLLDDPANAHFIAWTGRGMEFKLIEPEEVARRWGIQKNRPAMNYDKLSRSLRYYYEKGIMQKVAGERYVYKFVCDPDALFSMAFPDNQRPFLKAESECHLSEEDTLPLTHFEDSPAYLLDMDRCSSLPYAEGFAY
# How it was run: as §1
# [3] = target: HSF1 (Homo sapiens, UniProt Q00613 1-529); settings: protein: recombinant; tags: N-terminal GST; chain copies: 3; dsDNA, one strand shown
# HSF1, sequence (Q00613 whole entry): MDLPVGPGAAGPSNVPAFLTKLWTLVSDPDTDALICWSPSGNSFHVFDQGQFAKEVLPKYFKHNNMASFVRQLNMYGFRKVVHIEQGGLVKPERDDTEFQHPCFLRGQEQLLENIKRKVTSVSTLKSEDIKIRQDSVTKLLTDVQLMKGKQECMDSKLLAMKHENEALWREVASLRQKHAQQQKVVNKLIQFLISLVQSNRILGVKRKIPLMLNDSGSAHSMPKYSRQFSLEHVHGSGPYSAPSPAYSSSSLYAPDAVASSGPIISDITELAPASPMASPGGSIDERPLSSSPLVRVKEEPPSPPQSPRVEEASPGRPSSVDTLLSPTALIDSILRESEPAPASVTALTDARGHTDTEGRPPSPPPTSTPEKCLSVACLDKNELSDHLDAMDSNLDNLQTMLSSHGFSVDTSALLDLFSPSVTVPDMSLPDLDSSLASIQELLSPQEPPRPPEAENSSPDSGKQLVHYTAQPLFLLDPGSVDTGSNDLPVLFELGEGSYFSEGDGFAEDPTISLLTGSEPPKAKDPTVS
# How it was run: as §1
# [4] = target: T2, SPIC (Homo sapiens, UniProt Q8N5J4 1-248); settings: protein: recombinant; tags: N-terminal GST; dsDNA, one strand shown
# T2 sequence: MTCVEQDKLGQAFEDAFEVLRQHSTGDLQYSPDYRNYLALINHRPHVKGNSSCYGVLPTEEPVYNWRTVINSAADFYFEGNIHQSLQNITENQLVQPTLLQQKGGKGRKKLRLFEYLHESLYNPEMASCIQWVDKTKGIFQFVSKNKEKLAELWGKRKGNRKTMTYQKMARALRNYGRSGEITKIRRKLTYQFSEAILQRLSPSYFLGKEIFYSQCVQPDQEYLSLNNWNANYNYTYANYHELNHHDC
# How it was run: as §1
# [5] = target: ELF4 (Homo sapiens, UniProt Q99607 1-663); settings: protein: recombinant; tags: N-terminal GST; dsDNA, one strand shown
# ELF4, sequence (Q99607 whole entry): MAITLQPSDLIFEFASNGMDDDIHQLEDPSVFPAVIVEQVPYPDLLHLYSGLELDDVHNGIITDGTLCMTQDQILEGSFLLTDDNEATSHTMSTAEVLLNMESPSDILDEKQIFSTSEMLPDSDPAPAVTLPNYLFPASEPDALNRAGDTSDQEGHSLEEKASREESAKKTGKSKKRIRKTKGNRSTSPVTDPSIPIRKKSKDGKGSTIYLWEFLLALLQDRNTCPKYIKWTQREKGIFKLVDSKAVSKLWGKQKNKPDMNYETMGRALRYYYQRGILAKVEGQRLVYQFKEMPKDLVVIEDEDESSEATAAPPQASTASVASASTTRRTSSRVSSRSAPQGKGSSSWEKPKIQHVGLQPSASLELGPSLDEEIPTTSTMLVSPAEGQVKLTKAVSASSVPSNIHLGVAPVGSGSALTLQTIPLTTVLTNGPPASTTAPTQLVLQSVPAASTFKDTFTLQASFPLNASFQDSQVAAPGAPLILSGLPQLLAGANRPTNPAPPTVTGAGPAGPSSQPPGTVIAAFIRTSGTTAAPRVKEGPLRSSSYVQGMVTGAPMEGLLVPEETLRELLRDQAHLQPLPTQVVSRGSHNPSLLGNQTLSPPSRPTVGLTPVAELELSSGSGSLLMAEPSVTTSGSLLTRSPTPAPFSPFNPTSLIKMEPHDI
# How it was run: as §1
# [6] = target: T3, ELK4 (Homo sapiens, UniProt P28324-2 1-405); settings: protein: recombinant; tags: N-terminal GST; dsDNA, one strand shown
# T3 sequence: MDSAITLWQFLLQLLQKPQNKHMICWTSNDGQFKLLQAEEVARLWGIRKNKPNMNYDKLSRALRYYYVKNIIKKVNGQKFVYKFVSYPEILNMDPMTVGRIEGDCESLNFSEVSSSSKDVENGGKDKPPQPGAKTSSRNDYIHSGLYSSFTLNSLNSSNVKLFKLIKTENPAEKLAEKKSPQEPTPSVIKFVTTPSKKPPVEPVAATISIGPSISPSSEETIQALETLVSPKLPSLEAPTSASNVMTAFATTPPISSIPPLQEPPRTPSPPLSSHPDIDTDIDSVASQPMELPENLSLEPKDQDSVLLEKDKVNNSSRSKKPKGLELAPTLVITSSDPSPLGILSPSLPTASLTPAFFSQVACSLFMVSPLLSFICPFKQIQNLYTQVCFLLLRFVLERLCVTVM
# How it was run: as §1
# [7] = target: T4, ETV2 (Homo sapiens, UniProt O00321 1-342); settings: protein: recombinant; tags: N-terminal GST; dsDNA, one strand shown
# T4 sequence: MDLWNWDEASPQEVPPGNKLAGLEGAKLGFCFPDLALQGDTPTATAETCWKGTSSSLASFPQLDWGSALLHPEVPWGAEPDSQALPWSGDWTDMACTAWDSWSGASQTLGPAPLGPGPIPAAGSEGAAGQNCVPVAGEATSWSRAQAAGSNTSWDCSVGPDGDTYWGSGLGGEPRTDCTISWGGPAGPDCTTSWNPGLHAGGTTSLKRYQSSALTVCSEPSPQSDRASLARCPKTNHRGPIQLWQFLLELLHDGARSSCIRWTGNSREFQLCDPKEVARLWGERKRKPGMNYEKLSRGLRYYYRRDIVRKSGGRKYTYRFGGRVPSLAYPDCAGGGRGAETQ
# How it was run: as §1
# [8] = target: T5, ELF3 (Homo sapiens, UniProt P78545 1-371); settings: protein: recombinant; tags: N-terminal GST; dsDNA, one strand shown
# T5 sequence: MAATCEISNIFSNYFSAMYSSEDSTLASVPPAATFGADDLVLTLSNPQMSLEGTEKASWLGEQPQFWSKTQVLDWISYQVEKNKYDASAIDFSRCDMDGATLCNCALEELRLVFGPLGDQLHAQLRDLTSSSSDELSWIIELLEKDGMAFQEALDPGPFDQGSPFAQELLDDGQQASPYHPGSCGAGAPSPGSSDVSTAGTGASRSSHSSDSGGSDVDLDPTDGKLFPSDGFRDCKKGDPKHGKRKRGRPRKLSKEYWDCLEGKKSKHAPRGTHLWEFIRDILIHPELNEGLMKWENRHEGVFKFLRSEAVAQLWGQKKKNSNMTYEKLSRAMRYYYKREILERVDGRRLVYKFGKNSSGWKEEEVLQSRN
# How it was run: as §1
# [9] = target: CRX (Homo sapiens, UniProt O43186 1-299); settings: protein: recombinant; tags: N-terminal GST; dsDNA, one strand shown
# CRX, sequence (O43186 whole entry): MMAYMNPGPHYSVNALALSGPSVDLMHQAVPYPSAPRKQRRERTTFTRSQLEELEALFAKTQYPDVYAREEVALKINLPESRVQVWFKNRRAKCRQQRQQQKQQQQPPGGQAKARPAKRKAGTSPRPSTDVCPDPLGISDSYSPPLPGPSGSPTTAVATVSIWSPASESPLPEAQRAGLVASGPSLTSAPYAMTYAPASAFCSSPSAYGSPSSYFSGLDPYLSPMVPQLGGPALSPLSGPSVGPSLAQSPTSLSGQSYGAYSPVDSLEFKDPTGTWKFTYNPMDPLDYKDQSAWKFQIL
# How it was run: as §1
# [10] = target: ETV1 (Homo sapiens, UniProt P50549 1-477); settings: protein: recombinant; tags: N-terminal GST; dsDNA, one strand shown
# ETV1, sequence (P50549 whole entry): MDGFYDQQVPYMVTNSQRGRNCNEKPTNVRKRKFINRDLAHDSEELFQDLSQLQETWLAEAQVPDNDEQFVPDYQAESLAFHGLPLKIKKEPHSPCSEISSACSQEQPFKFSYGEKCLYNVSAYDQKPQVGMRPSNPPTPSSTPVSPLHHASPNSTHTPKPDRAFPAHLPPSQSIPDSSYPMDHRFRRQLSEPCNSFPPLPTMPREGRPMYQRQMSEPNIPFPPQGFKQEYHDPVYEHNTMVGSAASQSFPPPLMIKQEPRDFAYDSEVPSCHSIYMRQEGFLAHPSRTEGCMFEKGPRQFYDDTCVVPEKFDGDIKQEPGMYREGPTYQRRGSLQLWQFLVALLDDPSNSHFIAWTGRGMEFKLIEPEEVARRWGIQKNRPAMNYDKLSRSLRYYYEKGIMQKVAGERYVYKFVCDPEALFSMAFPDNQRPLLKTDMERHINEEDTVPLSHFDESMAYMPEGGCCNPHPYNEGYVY
# How it was run: as §1
Sequence,binding signal [1],binding signal [2],binding signal [3],binding signal [4],binding signal [5],binding signal [6],binding signal [7],binding signal [8],binding signal [9],binding signal [10]
AATTCG,"1.26 fold enrichment (6-mer frequency, TF over GST control)","1.31 fold enrichment (6-mer frequency, TF over GST control)","1.76 fold enrichment (6-mer frequency, TF over GST control)","1.43 fold enrichment (6-mer frequency, TF over GST control)","1.26 fold enrichment (6-mer frequency, TF over GST control)","1.23 fold enrichment (6-mer frequency, TF over GST control)","1.19 fold enrichment (6-mer frequency, TF over GST control)","1.3 fold enrichment (6-mer frequency, TF over GST control)","1.57 fold enrichment (6-mer frequency, TF over GST control)","1.18 fold enrichment (6-mer frequency, TF over GST control)"
ACGTAT,"1.2 fold enrichment (6-mer frequency, TF over GST control)","1.2 fold enrichment (6-mer frequency, TF over GST control)","1.09 fold enrichment (6-mer frequency, TF over GST control)","1.14 fold enrichment (6-mer frequency, TF over GST control)","1.27 fold enrichment (6-mer frequency, TF over GST control)","1.16 fold enrichment (6-mer frequency, TF over GST control)","1.24 fold enrichment (6-mer frequency, TF over GST control)","1.25 fold enrichment (6-mer frequency, TF over GST control)","1.15 fold enrichment (6-mer frequency, TF over GST control)","1.32 fold enrichment (6-mer frequency, TF over GST control)"
ACATTA,"1.16 fold enrichment (6-mer frequency, TF over GST control)","1.12 fold enrichment (6-mer frequency, TF over GST control)","1.2 fold enrichment (6-mer frequency, TF over GST control)","1.23 fold enrichment (6-mer frequency, TF over GST control)","1.2 fold enrichment (6-mer frequency, TF over GST control)","1.18 fold enrichment (6-mer frequency, TF over GST control)","1.25 fold enrichment (6-mer frequency, TF over GST control)","1.14 fold enrichment (6-mer frequency, TF over GST control)","1.38 fold enrichment (6-mer frequency, TF over GST control)","1.29 fold enrichment (6-mer frequency, TF over GST control)"
CCTATA,"1.33 fold enrichment (6-mer frequency, TF over GST control)","1.31 fold enrichment (6-mer frequency, TF over GST control)","1.16 fold enrichment (6-mer frequency, TF over GST control)","1.35 fold enrichment (6-mer frequency, TF over GST control)","1.29 fold enrichment (6-mer frequency, TF over GST control)","1.4 fold enrichment (6-mer frequency, TF over GST control)","1.43 fold enrichment (6-mer frequency, TF over GST control)","1.15 fold enrichment (6-mer frequency, TF over GST control)","1.34 fold enrichment (6-mer frequency, TF over GST control)","1.29 fold enrichment (6-mer frequency, TF over GST control)"
TTGATA,"1.13 fold enrichment (6-mer frequency, TF over GST control)","1.15 fold enrichment (6-mer frequency, TF over GST control)","1.19 fold enrichment (6-mer frequency, TF over GST control)","1.36 fold enrichment (6-mer frequency, TF over GST control)","1.29 fold enrichment (6-mer frequency, TF over GST control)","1.42 fold enrichment (6-mer frequency, TF over GST control)","1.23 fold enrichment (6-mer frequency, TF over GST control)","1.03 fold enrichment (6-mer frequency, TF over GST control)","1.53 fold enrichment (6-mer frequency, TF over GST control)","1.25 fold enrichment (6-mer frequency, TF over GST control)"
TTGTGG,"1.27 fold enrichment (6-mer frequency, TF over GST control)","1.41 fold enrichment (6-mer frequency, TF over GST control)","1.37 fold enrichment (6-mer frequency, TF over GST control)","1.44 fold enrichment (6-mer frequency, TF over GST control)","1.51 fold enrichment (6-mer frequency, TF over GST control)","1.35 fold enrichment (6-mer frequency, TF over GST control)","1.29 fold enrichment (6-mer frequency, TF over GST control)","1.34 fold enrichment (6-mer frequency, TF over GST control)","1.46 fold enrichment (6-mer frequency, TF over GST control)","1.27 fold enrichment (6-mer frequency, TF over GST control)"
ACCCTA,"1.22 fold enrichment (6-mer frequency, TF over GST control)","1.21 fold enrichment (6-mer frequency, TF over GST control)","1.18 fold enrichment (6-mer frequency, TF over GST control)","1.19 fold enrichment (6-mer frequency, TF over GST control)","1.26 fold enrichment (6-mer frequency, TF over GST control)","1.24 fold enrichment (6-mer frequency, TF over GST control)","1.27 fold enrichment (6-mer frequency, TF over GST control)","1.23 fold enrichment (6-mer frequency, TF over GST control)","1.29 fold enrichment (6-mer frequency, TF over GST control)","1.45 fold enrichment (6-mer frequency, TF over GST control)"
ACCCTT,"1.21 fold enrichment (6-mer frequency, TF over GST control)","1.25 fold enrichment (6-mer frequency, TF over GST control)","1.09 fold enrichment (6-mer frequency, TF over GST control)","1.02 fold enrichment (6-mer frequency, TF over GST control)","1.26 fold enrichment (6-mer frequency, TF over GST control)","1.08 fold enrichment (6-mer frequency, TF over GST control)","1.33 fold enrichment (6-mer frequency, TF over GST control)","1.23 fold enrichment (6-mer frequency, TF over GST control)","1.15 fold enrichment (6-mer frequency, TF over GST control)","1.18 fold enrichment (6-mer frequency, TF over GST control)"
